Experimental data from PubChem BioAssay.
Values joined by “and” are separate entries in the source; they are usually repeats but may differ in a detail not shown here. Equal values may be shown once. Active and inactive are the calls of the source.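 Rule for the calls, unless noted: active = compound that reduces growth-factor-driven endothelial tube area in a mixed cell culture, no cutoff stated; inactive = the rest.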

Assays:
[1] = P. berghei load reduction in hepatocytes – cell-based, HepG2, luciferase luminescence, HepG2 viability, primary screen (AID 624349; in the data active = parasite load remaining mostly below about 12%, no sharp cut-off; inactive = mostly above about 10%;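 note: 100% = mean of DMSO negative control wells on the same plate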); settings: P. berghei liver stage in HepG2, luciferase luminescence, concentration not given here; parasite load remaining: stronger effect = lower value; viability: measured here: HepG2 viability without parasites
[2] = Wnt pathway potentiators raising nuclear beta-catenin – imaging, WNT3A-conditioned medium, mouse C2C12, NPC library, primary screen (AID 1117326; in the data active = nuclear beta-catenin stimulation mostly above about 4.2%, no sharp cut-off; inactive = mostly below about 10%); settings: stronger effect = higher value
[3] = stimulators of insulin release from INS-1E, primary screen, cell-based, 5 mM glucose, NPC library (AID 1117329;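 active = compound raises insulin release from rat beta cells at 5 mM glucose, no numeric limit stated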); settings: rat INS-1E insulin secretion, at 10 µM, stronger effect = higher value
[4] = growth inhibition of GSK3B-pretreated HCT116 cells – cell-based, CellTiter-Glo, 0.2 to 20 µM (AID 1117336;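 active = compounds lowering colon cancer cell viability after pretreatment blocking the GSK3B kinase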); settings: HCT116 viability after GSK3B inhibitor, at 20 µM, stronger effect = higher value
[5] = inhibition of endothelial tube formation, primary screen, imaging, VEGF stimulated, CD31 staining, tube area, NPC library (AID 1117340); settings: VEGF-stimulated ADSC/ECFC co-culture, at 10 µM, stronger effect = higher value
[6] = GLP1 release stimulators, primary, NCI-H716, NPC library (AID 1117341;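 active = compound raises GLP1 secretion from the human gut endocrine cells, with no numeric limit stated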); settings: NCI-H716 cells, at 10 µM, stronger effect = higher value
[7] = HCT116 colon cancer cell growth inhibition, primary screen, CellTiter-Glo luminescence, NPC library (AID 1117342;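 active = compounds that lower survival of HCT116 colon cancer cells in the luminescence readout, no numeric limit stated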); settings: at 20 µM (top of the series)
[8] = reduced SW480 viability measured with CellTiter-Glo, NPC library, primary (AID 1117343;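 active = compounds that lower viability of the colon cancer cells in the luminescence readout, with no numeric limit stated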); settings: CellTiter-Glo luminescence; at 20 µM (top of the series) unless noted
[9] = NPC library primary testing for decreased DLD-1 cell viability via CellTiter-Glo (AID 1117346;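 active = compounds that lower survival of DLD-1 colon cancer cells in the luminescence readout, no cutoff given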); settings: DLD-1 viability, CellTiter-Glo luminescence; at 20 µM (top of the series)
[10] = EMT-state selective cytotoxicity in co-culture – imaging, PC-3E GFP, TEM4-18 mCherry, primary screen (AID 1345086;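 active = compounds killing one labelled cell type while sparing the other, by normalised counts and ratio limits, not self-fluorescent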;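 for all read-outs here: cells exposed to compound for 72 h before imaging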;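 for red/green cell ratio (normalised): normalised mesenchymal count divided by normalised epithelial count so high means epithelial killing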); settings: PC-3E GFP / TEM4-18 mCherry co-culture, imaging cell counts, at 1 µM; for red/green cell ratio (normalised): actives lie on both sides, counts scaled to control wells, 1 = unselective
[11] = viability loss with induced miR-34 in A549 – imaging, A549 dox-inducible miR-34, nuclei and caspase counts, primary screen (AID 1347080;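 active = compounds whose cell count with miR-34 switched on is under 0.7 times the count with it off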); settings: A549 miR-34 inducible, Hoechst nuclei count, 48 h
[12] = target: NAD(+) hydrolase SARM1 (Homo sapiens) (UniProt Q6SZW1); assay: blocking NAD cleavage by SARM1 SAM-TIR – cell lysate, NAD-Glo luminescence (AID 1508614;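 active = compound whose remaining NAD level is above about 45 nM, limit read from the data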;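 note: higher remaining NAD means stronger inhibition of SARM1 NADase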); settings: SAM-TIR HEK293T lysate NADase, at 1 µM, stronger effect = higher value
[13] = MELAS cybrid and Rieske KO viability enhancers – cell-based, MELAS cybrids, Rieske KO mouse fibroblasts, CellTiter-Glo, primary screen (AID 1508586;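 active = mean z-score across replicates of 1.96 or higher in either the MELAS or the Rieske mutant cell line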;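 note: z relative to plate mean and SD of compound and empty wells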); settings: low glucose
[14] = galactose survival enhancers in mitochondrial complex I cybrids – cell-based, galactose medium, ATP luminescence, primary screen (AID 1645843;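 active = z-score of at least 1.8 in each of two replicates, scored against plate mean and spread of sample wells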;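 note: positive z means more ATP and so rescue of galactose-driven cybrid death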); settings: complex I mutant cybrid cells, 72 h, stronger effect = higher value
[15] = measured here: epithelial PC-3E GFP cell survival
[16] = measured here: mesenchymal TEM4-18 mCherry cell survival
[17] = stronger effect = lower value, cell number ratio, induced over uninduced
[18] = measured here: relative caspase fold change +Dox/-Dox
[19] = measured here: total cells with miR-34 induction, stronger effect = lower value
[20] = measured here: total cells without miR-34 induction

Sequence of NAD(+) hydrolase SARM1 (Homo sapiens) (Q6SZW1 whole entry, looked up): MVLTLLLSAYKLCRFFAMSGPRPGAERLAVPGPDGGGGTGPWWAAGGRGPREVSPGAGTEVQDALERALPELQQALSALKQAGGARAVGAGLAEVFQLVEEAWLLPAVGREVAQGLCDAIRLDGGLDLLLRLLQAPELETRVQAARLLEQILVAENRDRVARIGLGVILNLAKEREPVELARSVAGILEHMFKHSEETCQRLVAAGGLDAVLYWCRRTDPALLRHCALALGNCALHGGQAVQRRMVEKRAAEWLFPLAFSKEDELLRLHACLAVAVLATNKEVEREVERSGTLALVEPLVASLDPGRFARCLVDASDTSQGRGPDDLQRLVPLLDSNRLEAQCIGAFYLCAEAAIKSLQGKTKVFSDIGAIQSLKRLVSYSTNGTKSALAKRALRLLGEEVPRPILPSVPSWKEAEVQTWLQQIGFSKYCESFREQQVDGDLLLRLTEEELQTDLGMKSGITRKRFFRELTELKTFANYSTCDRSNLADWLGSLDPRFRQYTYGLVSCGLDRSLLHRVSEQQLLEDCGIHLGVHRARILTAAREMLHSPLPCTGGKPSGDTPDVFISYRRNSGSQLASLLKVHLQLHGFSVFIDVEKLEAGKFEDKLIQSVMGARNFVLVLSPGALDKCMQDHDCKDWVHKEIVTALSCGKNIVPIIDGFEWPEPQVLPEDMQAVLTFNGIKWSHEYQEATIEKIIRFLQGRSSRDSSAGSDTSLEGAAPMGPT

SMILES: OC1C(O)C(O)C(O)C(O)C1O (stereo unspecified)
- parasite load remaining [1]: 41.7% (inactive)
- viability [1]: 104%
- nuclear beta-catenin stimulation ([2]; at 10 µM): 2.8% (inactive)
- nuclear beta-catenin stimulation ([2]; stimulation, at 2 µM): 0.4%
- insulin secretion stimulation [3]: 0.4% (inactive)
- viability decrease [4]: -3.8% (inactive)
- tube area decrease [5]: 3% (inactive)
- GLP1 secretion stimulation [6]: -2.7% (inactive)
- inhibition of viability [7]: 3.1% (inactive)
- viability decrease (inhibition) [8]: 4.8% (inactive)
- viability decrease (inhibition) [9]: 0.6% (inactive)
- red/green cell ratio (normalised) [10]: 1.17 (inactive)
- normalised cell number [10, 15]: 0.97
- normalised cell number [10, 16]: 1.13
- fold change [11, 17]: 0.895 (inactive)
- fold change [11, 18]: 0.941
- cell count [11, 19]: 11600
- cell count [11, 20]: 12900
- remaining NAD [12]: 10 nM (inactive)

SMILES: CC(=O)OCC(=O)[C@@]1(O)CCC2C3CCC4=CC(=O)CC[C@]4(C)C3[C@@H](O)C[C@@]21C (stereo partly specified)
- parasite load remaining [1]: 123% (inactive) and 70.8% (inactive)
- viability [1]: 73.9% and 90.3%
- nuclear beta-catenin stimulation ([2]; at 10 µM): -1.1% (inactive)
- nuclear beta-catenin stimulation ([2]; stimulation, at 2 µM): -0.8%
- insulin secretion stimulation [3]: -1.3% (inactive)
- viability decrease [4]: -8% (inactive)
- tube area decrease [5]: 1.6% (inactive)
- GLP1 secretion stimulation [6]: -3.9% (inactive)
- inhibition of viability [7]: -1.6% (inactive)
- viability decrease (inhibition) [8]: -3% (inactive)
- viability decrease (inhibition) [9]: -12.5% (inactive)
- red/green cell ratio (normalised) [10]: 1.16 (inactive)
- normalised cell number [10, 15]: 1.24
- normalised cell number [10, 16]: 1.44
- fold change [11, 17]: 0.742 (inactive)
- fold change [11, 18]: 1.6
- cell count [11, 19]: 6930
- cell count [11, 20]: 9340

SMILES: CC(=O)N[C@@H](CCC(N)=O)C(=O)O
- nuclear beta-catenin stimulation ([2]; at 10 µM): -2.5% (inactive)
- nuclear beta-catenin stimulation ([2]; stimulation, at 2 µM): 0.1%
- insulin secretion stimulation [3]: 2.8% (inactive)
- viability decrease [4]: -2.5% (inactive)
- tube area decrease [5]: 12.1% (inactive)
- GLP1 secretion stimulation [6]: -3.6% (inactive)
- inhibition of viability [7]: 0.7% (inactive)
- viability decrease (inhibition) [8]: 9.6% (inactive)
- viability decrease (inhibition) [9]: -3.7% (inactive)
- red/green cell ratio (normalised) [10]: 0.96 (inactive)
- normalised cell number [10, 15]: 0.97
- normalised cell number [10, 16]: 0.93
- fold change [11, 17]: 0.922 (inactive)
- fold change [11, 18]: 0.675
- cell count [11, 19]: 8950
- cell count [11, 20]: 9710
- remaining NAD [12]: 10 nM (inactive)

SMILES: CN(C)CCCOc1nn(Cc2ccccc2)c2ccccc12
- nuclear beta-catenin stimulation ([2]; at 10 µM): 2.1% (inactive)
- nuclear beta-catenin stimulation ([2]; stimulation, at 2 µM): 0.5%
- insulin secretion stimulation [3]: 86.5% (active)
- viability decrease [4]: 21.7% (inactive)
- tube area decrease [5]: 12.8% (inactive)
- GLP1 secretion stimulation [6]: 6% (inactive)
- inhibition of viability [7]: 46% (inactive)
- viability decrease (inhibition) [8]: 82.6% (active)
- viability decrease (inhibition) [9]: 84.1% (active)
- red/green cell ratio (normalised) [10]: 0.88 (inactive)
- normalised cell number [10, 15]: 1.01
- normalised cell number [10, 16]: 0.89
- z-score ([13]; MELAS cybrid survival, CellTiter-Glo 48 h, stronger effect = higher value): -0.315 (inactive) and 0.45 (inactive) and -0.608 (inactive)
- z-score ([13]; Rieske KO mouse fibroblast survival, CellTiter-Glo 72 h): -0.145 and 0.0321 and -1.45
- remaining NAD [12]: 10 nM (inactive)
- z-score [14]: -0.89 (inactive)

SMILES: Cc1cc(C(C#N)c2ccc(Cl)cc2)c(Cl)cc1NC(=O)c1cc(I)cc(I)c1O (stereo unspecified)
- parasite load remaining [1]: 10.9% (inactive)
- viability [1]: 94.5%
- nuclear beta-catenin stimulation ([2]; at 10 µM): 2.4% (inactive)
- nuclear beta-catenin stimulation ([2]; stimulation, at 2 µM): 1.5%
- insulin secretion stimulation [3]: -0.6% (inactive)
- viability decrease [4]: 120% (active)
- tube area decrease [5]: 111% (active)
- GLP1 secretion stimulation [6]: 14.4% (inactive)
- inhibition of viability [7]: 125% (active)
- viability decrease (inhibition) [8]: 163% (active)
- viability decrease (inhibition) [9]: 101% (active)
- red/green cell ratio (normalised) [10]: 0.8 (inactive)
- normalised cell number [10, 15]: 1.27
- normalised cell number [10, 16]: 1.02
- remaining NAD [12]: 10 nM (inactive)
- z-score [14]: 0.12 (inactive)
